Experimental data reported in PubChem BioAssay (Tox21).
Records with an inconclusive call do not appear. Activity calls are given as the source filed them. Unless noted, calls follow the shape of the dose curve; as a rule, active = well fitted curve in the direction sought with a large enough effect in the repeat runs; inconclusive = weak or mixed curves; inactive = no such curve, though single readings can be large; an effect the other way counts as inactive or inconclusive.

Experiments:
[1] = qHTS assay to identify small molecule antagonists of the retinoid-related orphan receptor gamma (ROR-gamma) signaling pathway - cell viability counter screen (AID 1159520); also: nearly all actives have a fitted effect of over 50% in size; also: potency is read from the fitted curve at half-maximal effect
Summary of the method: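 Tet-on ROR gamma CHO cells (1,000/well) were plated 4 hr, given compounds in DMSO for 2 hr at 37 C, then induced with 1 uM final doxycycline for 16 hr. Viability was read as ATP by CellTiter-Glo luminescence after 30 min.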

[2] = target: Nuclear receptor ROR-gamma (Homo sapiens) (UniProt P51449); experiment: qHTS assay to identify small molecule antagonists of the retinoid-related orphan receptor gamma (ROR-gamma) signaling pathway (AID 1159521; also: nearly all actives have a fitted effect of over 50% in size; also: potency is read from the fitted curve at half-maximal effect)
Summary of the method: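 Screening format: cell-based luciferase reporter in CHO cells with doxycycline-inducible RORγ. Compound pre-exposure lasts 2 h, doxycycline is 1 uM final, induction runs 16 h at 37 C, and ONE-Glo luminescence is read.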

[3] = qHTS assay to identify small molecule agonists of the AP-1 signaling pathway (AID 1159526; calls by dose curve)
[4] = target: Retinoic acid receptor RXR-alpha (Homo sapiens) (UniProt P19793); experiment: qHTS assay to identify small molecule agonists of the RXR signaling pathway (AID 1159527; calls by dose curve; also: nearly all actives have a fitted effect of over 35% in size)
Chain of Retinoic acid receptor RXR-alpha (Homo sapiens) (P19793 whole entry, looked up): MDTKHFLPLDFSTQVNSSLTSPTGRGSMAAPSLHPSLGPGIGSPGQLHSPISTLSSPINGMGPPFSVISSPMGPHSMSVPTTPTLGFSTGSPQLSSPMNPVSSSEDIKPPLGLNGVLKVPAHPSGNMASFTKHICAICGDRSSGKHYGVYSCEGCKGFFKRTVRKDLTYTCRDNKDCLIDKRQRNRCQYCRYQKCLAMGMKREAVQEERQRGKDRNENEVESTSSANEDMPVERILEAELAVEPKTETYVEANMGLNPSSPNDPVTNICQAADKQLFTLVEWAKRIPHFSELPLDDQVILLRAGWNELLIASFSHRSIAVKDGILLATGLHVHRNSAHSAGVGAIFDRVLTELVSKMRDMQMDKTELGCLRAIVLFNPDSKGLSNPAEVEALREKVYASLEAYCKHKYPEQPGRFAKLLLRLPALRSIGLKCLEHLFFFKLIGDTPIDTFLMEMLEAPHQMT
Summary of the method: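 Fluorescence ratio readout (460 vs 530 nm) from GeneBLAzer RXR-alpha HEK 293T cells after 16 hr compound treatment; cells seeded 5 hr beforehand in low-serum, charcoal-stripped medium.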

[5] = qHTS assay to identify small molecule agonists of the AP-1 signaling pathway - cell viability counter screen (AID 1159525; calls by dose curve; also: nearly all actives have a fitted effect of over 55% in size; also: potency is read from the fitted curve at half-maximal effect)
Summary of the method: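 ME-180 AP-1-bla, 2500 cells/well, Opti-MEM + 0.5% dialyzed FBS; overnight 37 °C; cpd 15-pt titration, 5 h 37 °C; CellTiter-Glo 30 min RT; luminescence read; normalised to TOAB and DMSO controls.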

[6] = qHTS assay to identify small molecule agonists of the peroxisome proliferator-activated receptor delta (PPARd) signaling pathway - cell viability counter screen (AID 743211); also: potency is read from the fitted curve at half-maximal effect; nearly all actives have a fitted effect of over 55% in size
Summary of the method: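 Following 5 h plating at 37 C and 5% CO2, PPARd UAS-bla HEK293H cells took up test compounds for 17 h. Viability was quantified by luminescence 30 min after CellTiter-Glo addition at room temperature.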

[7] = qHTS assay to identify small molecule antagonists of the peroxisome proliferator-activated receptor delta (PPARd) signaling pathway - cell viability counter screen (AID 743213); also: nearly all actives have a fitted effect of over 50% in size; also: potency is read from the fitted curve at half-maximal effect
Summary of the method: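 HEK293H PPARd UAS-bla cells, 5 h pre-incubation, compound + L165041 300 nM final, 17 h 37 C; B/G FRET substrate 2 h RT; then CellTiter-Glo 30 min RT, luminescence.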

[8] = target: Bile acid receptor (Homo sapiens) (UniProt Q96RI1); experiment: qHTS assay to identify small molecule antagonists of the farnesoid-X-receptor (FXR) signaling pathway (AID 743217; active = well fitted inhibition curve with a large enough effect in the signal ratio in the repeat runs, not every such curve was filed as active; the % refers to the signal ratio; also: potency is read from the fitted curve at half-maximal effect)
Chain of Bile acid receptor (Homo sapiens) (Q96RI1 whole entry, looked up): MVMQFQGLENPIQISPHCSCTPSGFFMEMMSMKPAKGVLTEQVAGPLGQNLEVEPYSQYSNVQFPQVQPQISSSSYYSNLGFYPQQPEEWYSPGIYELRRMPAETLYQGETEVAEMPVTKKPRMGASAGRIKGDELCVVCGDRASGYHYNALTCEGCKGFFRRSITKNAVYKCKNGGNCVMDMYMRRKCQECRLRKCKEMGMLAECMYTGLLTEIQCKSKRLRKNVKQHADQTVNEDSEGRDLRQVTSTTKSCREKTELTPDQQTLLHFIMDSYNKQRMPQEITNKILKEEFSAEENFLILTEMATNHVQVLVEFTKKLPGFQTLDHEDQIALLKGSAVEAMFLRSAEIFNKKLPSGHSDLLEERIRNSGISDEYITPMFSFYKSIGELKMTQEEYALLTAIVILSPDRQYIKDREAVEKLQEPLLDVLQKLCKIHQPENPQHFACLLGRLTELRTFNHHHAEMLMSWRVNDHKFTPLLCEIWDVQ
Summary of the method: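 Antagonist mode against 50 uM (final) chenodeoxycholic acid stimulation in FXR-bla HEK 293T cells, 16 h at 37 °C. Inhibition detected as reduced beta-lactamase activity via LiveBLAzer B/G FRET fluorescence after 2 h at room temperature.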

[9] = qHTS assay to identify small molecule agonists of the farnesoid-X-receptor (FXR) signaling pathway - cell viability counter screen (AID 743218); also: potency is read from the fitted curve at half-maximal effect; nearly all actives have a fitted effect of over 45% in size
Summary of the method: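 Cytotoxicity counter-screen run in parallel, same wells: FXR-UAS-bla HEK 293T cells dosed 16 h at 37 C, viability read by CellTiter-Glo luminescence after 30 min at room temperature.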

[10] = target: Bile acid receptor (Homo sapiens) (UniProt Q96RI1); experiment: qHTS assay to identify small molecule agonists of the farnesoid-X-receptor (FXR) signaling pathway (AID 743220; active = well fitted activation curve with a large enough effect in the signal ratio in the repeat runs, not every such curve was filed as active; the % refers to the signal ratio)
Summary of the method: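 Beta-lactamase reporter under UAS control in GeneBLAzer FXR HEK 293T cells (5000/well) measured with LiveBLAzer FRET substrate after 2 h at room temperature. Compound exposure lasted 16 h at 37C.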

[11] = target: Vitamin D3 receptor (Homo sapiens) (UniProt P11473); experiment: qHTS assay to identify small molecule agonists of the vitamin D receptor (VDR) signaling pathway (AID 743222; calls by dose curve)
Chain of Vitamin D3 receptor (Homo sapiens) (P11473 whole entry, looked up): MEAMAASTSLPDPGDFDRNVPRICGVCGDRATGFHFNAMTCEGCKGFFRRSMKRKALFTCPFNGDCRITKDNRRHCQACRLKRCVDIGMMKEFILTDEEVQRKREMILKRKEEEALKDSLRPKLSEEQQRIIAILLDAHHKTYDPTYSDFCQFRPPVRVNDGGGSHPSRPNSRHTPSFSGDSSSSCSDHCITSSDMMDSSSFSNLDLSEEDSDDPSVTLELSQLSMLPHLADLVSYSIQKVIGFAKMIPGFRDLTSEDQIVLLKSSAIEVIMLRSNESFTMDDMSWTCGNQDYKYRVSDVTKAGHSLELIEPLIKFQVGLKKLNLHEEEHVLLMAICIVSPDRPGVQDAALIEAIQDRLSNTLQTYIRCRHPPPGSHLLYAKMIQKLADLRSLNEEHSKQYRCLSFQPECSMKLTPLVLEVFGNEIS
Summary of the method: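 Quantitative HTS agonist-mode screen: compounds in DMSO were pin-transferred onto VDR-bla cells and incubated 16 h at 37C, 5% CO2. Reporter activity was detected with LiveBLAzer B/G FRET substrate after 2 h at room temperature.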

[12] = target: Vitamin D3 receptor (Homo sapiens) (UniProt P11473); experiment: qHTS assay to identify small molecule antagonists of the vitamin D receptor (VDR) signaling pathway (AID 743223; active = well fitted inhibition curve with a large enough effect in the signal ratio in the repeat runs, not every such curve was filed as active; the % refers to the signal ratio; also: potency is read from the fitted curve at half-maximal effect)
Summary of the method: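 Beta-lactamase activity in VDR-bla cells is measured by FRET substrate fluorescence (2 h, room temperature) after cells spend 16 h at 37C with test compound and 3 nM final 1alpha,25-dihydroxyvitamin D3.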

[13] = qHTS assay to identify small molecule agonists of the vitamin D receptor (VDR) signaling pathway - cell viability counter screen (AID 743224); also: nearly all actives have a fitted effect of over 50% in size; also: potency is read from the fitted curve at half-maximal effect
Summary of the method: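 Viability is measured in the same wells as the VDR-bla reporter assay: after 16 h compound treatment and 2 h substrate loading, CellTiter-Glo is added and luminescence read 30 min later.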

[14] = qHTS assay to identify small molecule antagonists of the vitamin D receptor (VDR) signaling pathway - cell viability counter screen (AID 743225); also: nearly all actives have a fitted effect of over 50% in size; also: potency is read from the fitted curve at half-maximal effect
Summary of the method: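 In this counter screen, VDR-bla HEK 293T cells receive test compound plus 3 nM final calcitriol for 16 h at 37C. Room-temperature steps of 2 h with the beta-lactamase substrate, then 30 min with CellTiter-Glo, precede the luminescence read.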

[15] = target: Peroxisome proliferator-activated receptor delta (Homo sapiens) (UniProt Q03181); experiment: qHTS assay to identify small molecule agonists of the peroxisome proliferator-activated receptor delta (PPARd) signaling pathway (AID 743212; calls by dose curve)
Chain of Peroxisome proliferator-activated receptor delta (Homo sapiens) (Q03181 whole entry, looked up): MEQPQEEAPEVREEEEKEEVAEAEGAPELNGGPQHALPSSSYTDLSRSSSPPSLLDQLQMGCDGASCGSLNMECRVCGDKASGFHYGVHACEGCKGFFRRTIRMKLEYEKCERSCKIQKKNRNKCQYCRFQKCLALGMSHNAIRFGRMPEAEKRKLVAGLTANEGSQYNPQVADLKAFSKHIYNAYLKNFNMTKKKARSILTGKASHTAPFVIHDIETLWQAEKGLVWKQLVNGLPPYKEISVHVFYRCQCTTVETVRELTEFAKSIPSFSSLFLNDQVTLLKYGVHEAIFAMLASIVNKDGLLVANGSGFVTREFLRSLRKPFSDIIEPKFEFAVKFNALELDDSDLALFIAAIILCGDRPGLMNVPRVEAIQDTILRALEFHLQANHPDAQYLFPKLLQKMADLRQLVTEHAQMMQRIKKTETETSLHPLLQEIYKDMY
Summary of the method: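 GeneBLAzer PPARd UAS-bla HEK293H cells (beta-lactamase reporter under UAS control), plated and rested 5 h at 37 C, then exposed to compounds in DMSO at 37 C; LiveBLAzer B/G FRET substrate added, 2 h room temperature, fluorescence read.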

[16] = target: Peroxisome proliferator-activated receptor delta (Homo sapiens) (UniProt Q03181); experiment: qHTS assay to identify small molecule antagonists of the peroxisome proliferator-activated receptor delta (PPARd) signaling pathway (AID 743215; active = well fitted inhibition curve with a large enough effect in the signal ratio in the repeat runs, not every such curve was filed as active; the % refers to the signal ratio;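 also: cells stimulated with agonist L165041 at 300 nM final during compound exposure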; also: potency is read from the fitted curve at half-maximal effect)
Summary of the method: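 Inhibition of L165041-driven (300 nM final) PPARd signaling is scored in HEK293H UAS-bla cells. Exposure lasts 17 h at 37 C; beta-lactamase activity is then read by FRET substrate fluorescence after 2 h at room temperature.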

[17] = qHTS assay to identify small molecule antagonists of the farnesoid-X-receptor (FXR) signaling pathway - cell viability counter screen (AID 743221; active = well fitted cell-killing curve with a large enough effect in the repeat runs, not every such curve was filed as active; also: nearly all actives have a fitted effect of over 50% in size; also: potency is read from the fitted curve at half-maximal effect)
Summary of the method: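 Compound effects on cell number were measured as CellTiter-Glo luminescence in HEK 293T cells expressing FXR-UAS-bla, after 16 h at 37 C with 50 uM CDCA (final).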

Measured: Potency

CN(CCCC(O)c1cccnc1)N=O (configuration not stated)
inactive: [1] | [2] | [3] | [4]

CC(=[OH+])/C=C(/C)[O-].CC(=[OH+])/C=C(\C)[O-].CC(=[OH+])/C=C(\C)[O-].[Fe]
inactive: [1] | [2] | [3] | [4]

CC(=[OH+])/C=C(/C)[O-].CC(=[OH+])/C=C(\C)[O-].CC(=[OH+])/C=C(\C)[O-].[Al]
inactive: [1] | [2] | [5] | [3] | [4]

O=C(Nc1ccc2[nH]ccc2c1)c1cc2cc(F)ccc2n1Cc1cccc(F)c1
inactive: [10] | [11]
active: [6] 24.5 µM | [7] 43.6 µM | [8] 54.9 µM | [9] 49 µM | [12] 43.6 µM | [13] 43.6 µM | [14] 43.6 µM | [1] 48.6 µM | [2] 43.3 µM | [5] 27.5 µM

COP(N)(=S)OC
inactive: [1] | [2] | [5] | [3] | [4]

CC(=O)c1cc(C(C)(C)C)cc2c1CCC2(C)C
active: [13] 49 µM
inactive: [15] | [16] | [17] | [11] | [12] | [14] | [1] | [2] | [5]

N#CCCC(Br)(C#N)CBr (configuration not stated)
inactive: [15] | [10] | [17]
active: [13] 43.6 µM | [1] 19.3 µM | [2] 21.7 µM

O=C1c2ccccc2C(=O)C1C(=O)C(c1ccccc1)c1ccc(Cl)cc1 (configuration not stated)
inactive: [15] | [11] | [12] | [5]
active: [6] 24.5 µM | [9] 38.9 µM | [13] 21.9 µM | [1] 30.6 µM | [2] 5.45 µM

Fc1ccc(Oc2ccnc3cc(Cl)cc(Cl)c23)cc1
active: [13] 49 µM
inactive: [15] | [7] | [10] | [17] | [14] | [1] | [2]

C[C@]12CC[C@H](O)C[C@H]1CC[C@@H]1[C@@H]2C[C@@H](O)[C@]2(C)[C@@H](C3=CC(=O)OC3)CC[C@]12O
inactive: [1] | [2] | [3]

BrCC(Br)c1ccccc1 (configuration not stated)
inactive: [1] | [2] | [3] | [4]

CCCCCCCCCCBr
inactive: [1] | [2] | [5] | [4]

C[C@@H](Oc1ccc(Cl)cc1Cl)C(=O)O
inactive: [1] | [5] | [3]

Nc1ccc(Cl)cc1C(=O)c1ccccc1
inactive: [1] | [2] | [5] | [4]

CCOCn1c(-c2ccc(Cl)cc2)c(C#N)c(Br)c1C(F)(F)F
active: [7] 30.9 µM | [9] 12.3 µM | [17] 27.5 µM | [13] 3.47 µM | [14] 4.9 µM | [1] 9.69 µM
inactive: [5]

ClCc1ccccc1CCl
active: [2] 54.5 µM
inactive: [3] | [4]

Clc1ccc(CSC(Cn2ccnc2)c2ccc(Cl)cc2Cl)cc1 (configuration not stated)
active: [17] 23.7 µM | [13] 29.8 µM
inactive: [11] | [1]

CCc1cc(C)cc(CC)c1-c1c(OC(=O)C(C)(C)C)n2n(c1=O)CCOCC2
inactive: [2] | [5] | [4]

CCOP(=S)(OCC)SCCS(=O)(=O)CC
inactive: [2] | [5] | [3] | [4]

OC(Cc1ccccc1Cl)(Cn1cncn1)C1(Cl)CC1 (configuration not stated)
inactive: [1] | [5] | [3] | [4]

Oc1ccc(C2(c3ccc(O)cc3)c3ccccc3-c3ccccc32)cc1
inactive: [11]
active: [7] 13.8 µM | [16] 11 µM | [9] 54.9 µM

OC(c1ccc(Cl)cc1)(c1ccc(Cl)cc1)C(Cl)(Cl)Cl
inactive: [15] | [16] | [10] | [17] | [11] | [12] | [14] | [5]
active: [1] 61.1 µM

O=[N+]([O-])c1cc([N+](=O)[O-])c2ccccc2c1
inactive: [7] | [17] | [13] | [14] | [1]

COc1cc(C=O)cc2c1[C@H](COC(N)=O)[C@]1(OC(C)=O)ON2C[C@H]2[C@@H]1N2C(C)=O
inactive: [15] | [7] | [11] | [13] | [14] | [1] | [3]

CC(O)C#N (configuration not stated)
inactive: [1] | [5] | [4]

CC1(c2ccc(Oc3ccccc3)cc2)OC(=O)N(Nc2ccccc2)C1=O (configuration not stated)
inactive: [10] | [5]
active: [6] 49.3 µM | [16] 24.7 µM | [9] 39.1 µM | [13] 17.5 µM | [14] 39.1 µM | [1] 54.8 µM
